# Experimental data: the supplement of paper PMC12282887
# ± gives the standard deviation of the averaged measurements.
# Key:
# Test in all cases: promoter activity interaction Z-score (Lux/OD deviation from empty-vector control); higher = stronger promoter induction by the compound
# [1] = system: E. coli BW25113 acrABp lux reporter
# In short: (§1)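 Low-copy luxCDABE promoter reporters were carried by E. coli BW25113, either wild type or lacking one of three genes, grown in 40 µl LB Lennox in 384-well plates at 37°C. Each compound was run at four 1:2 dilutions in biological duplicates, with OD600 and luminescence read every 30 min for 12 h. Integration used 0–8 h for wild type and 1–9 h for deletion strains, and wells under 10% of the median growth value were removed. Luminescence normalised to growth was fitted against a control, and the Z-transformed residual is the score.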
# [2] = system: E. coli BW25113 marRABp lux reporter
# In short: as §1
# [3] = system: E. coli BW25113 micFp lux reporter
# In short: as §1
# [4] = system: E. coli BW25113 ompFp lux reporter
# In short: as §1
# [5] = system: E. coli BW25113 robp lux reporter
# In short: as §1
# [6] = system: E. coli BW25113 soxSp lux reporter
# In short: as §1
# [7] = system: E. coli BW25113 tolCp lux reporter
# In short: as §1
# [8] = 1.8 µg/ml, genetic background: wild type
# [9] = 1.8 µg/ml, genetic background: ΔmarA
# [10] = 1.8 µg/ml, genetic background: Δrob
# [11] = 1.8 µg/ml, genetic background: ΔsoxS
# [12] = 3.7 µg/ml, genetic background: wild type
# [13] = 3.7 µg/ml, genetic background: ΔmarA
# [14] = 3.7 µg/ml, genetic background: Δrob
# [15] = 3.7 µg/ml, genetic background: ΔsoxS
# [16] = 7.3 µg/ml, genetic background: wild type
# [17] = 7.3 µg/ml, genetic background: ΔmarA
# [18] = 7.3 µg/ml, genetic background: Δrob
# [19] = 7.3 µg/ml, genetic background: ΔsoxS
# [20] = 14.7 µg/ml, genetic background: wild type
# [21] = 14.7 µg/ml, genetic background: ΔmarA
# [22] = 14.7 µg/ml, genetic background: ΔsoxS
smiles,measurement,setting,value
CC[C@H]1OC(=O)[C@H](C)[C@@H](O[C@H]2C[C@@](C)(OC)[C@@H](O)[C@H](C)O2)[C@H](C)[C@@H](O[C@@H]2O[C@H](C)C[C@H](N(C)C)[C@H]2O)[C@](C)(O)C[C@@H](C)C(=O)[C@H](C)[C@@H](O)[C@]1(C)O [Erythromycin],promoter activity interaction Z-score,[1]; [8],0.453 ± 0.14
same,promoter activity interaction Z-score,[1]; [9],0.681 ± 0.23
same,promoter activity interaction Z-score,[1]; [10],0.159 ± 0.56
same,promoter activity interaction Z-score,[1]; [11],0.201 ± 0.23
same,promoter activity interaction Z-score,[1]; [12],0.762 ± 0.17
same,promoter activity interaction Z-score,[1]; [13],-1.09 ± 0.061
same,promoter activity interaction Z-score,[1]; [14],0.417 ± 0.063
same,promoter activity interaction Z-score,[1]; [15],1.35 ± 1.5
same,promoter activity interaction Z-score,[1]; [16],1.66 ± 0.12
same,promoter activity interaction Z-score,[1]; [17],-0.406 ± 0.24
same,promoter activity interaction Z-score,[1]; [18],1.7 ± 0.48
same,promoter activity interaction Z-score,[1]; [19],2.23 ± 1.1
same,promoter activity interaction Z-score,[1]; [20],7.47 ± 0.26
same,promoter activity interaction Z-score,[2]; [8],0.316 ± 0.064
same,promoter activity interaction Z-score,[2]; [9],0.0943 ± 0.048
same,promoter activity interaction Z-score,[2]; [10],0.109 ± 0.022
same,promoter activity interaction Z-score,[2]; [11],0.268 ± 0.14
same,promoter activity interaction Z-score,[2]; [12],0.459 ± 0.1
same,promoter activity interaction Z-score,[2]; [13],0.54 ± 0.35
same,promoter activity interaction Z-score,[2]; [14],0.617 ± 0.38
same,promoter activity interaction Z-score,[2]; [15],0.806 ± 0.22
same,promoter activity interaction Z-score,[2]; [16],1.87 ± 0.21
same,promoter activity interaction Z-score,[2]; [17],1.31 ± 0.22
same,promoter activity interaction Z-score,[2]; [18],1.34 ± 0.3
same,promoter activity interaction Z-score,[2]; [19],1.3 ± 0.3
same,promoter activity interaction Z-score,[2]; [20],2.2 ± 0.17
same,promoter activity interaction Z-score,[2]; [21],2.59
same,promoter activity interaction Z-score,[3]; [8],0.913 ± 0.45
same,promoter activity interaction Z-score,[3]; [9],-0.122 ± 0.027
same,promoter activity interaction Z-score,[3]; [10],-0.273 ± 0.066
same,promoter activity interaction Z-score,[3]; [11],0.0903 ± 0.17
same,promoter activity interaction Z-score,[3]; [12],0.742 ± 0.35
same,promoter activity interaction Z-score,[3]; [13],-0.1986 ± 0.0018
same,promoter activity interaction Z-score,[3]; [14],-0.176 ± 0.13
same,promoter activity interaction Z-score,[3]; [15],0.695 ± 0.24
same,promoter activity interaction Z-score,[3]; [16],0.748 ± 0.99
same,promoter activity interaction Z-score,[3]; [17],-0.167 ± 0.085
same,promoter activity interaction Z-score,[3]; [18],-0.148 ± 0.073
same,promoter activity interaction Z-score,[3]; [19],-0.224 ± 0.12
same,promoter activity interaction Z-score,[3]; [20],-1.13 ± 0.77
same,promoter activity interaction Z-score,[3]; [21],-0.537 ± 0.026
same,promoter activity interaction Z-score,[3]; [22],-0.792 ± 0.2
same,promoter activity interaction Z-score,[4]; [8],0.573 ± 0.45
same,promoter activity interaction Z-score,[4]; [9],0.458 ± 0.21
same,promoter activity interaction Z-score,[4]; [10],0.2177 ± 0.0014
same,promoter activity interaction Z-score,[4]; [11],0.925 ± 0.37
same,promoter activity interaction Z-score,[4]; [12],0.894 ± 0.58
same,promoter activity interaction Z-score,[4]; [13],0.288 ± 0.31
same,promoter activity interaction Z-score,[4]; [14],1.58 ± 1.1
same,promoter activity interaction Z-score,[4]; [15],2.48 ± 1.1
same,promoter activity interaction Z-score,[4]; [16],1.78 ± 0.84
same,promoter activity interaction Z-score,[4]; [17],1.17 ± 0.52
same,promoter activity interaction Z-score,[4]; [18],1.96 ± 2
same,promoter activity interaction Z-score,[4]; [19],1.97 ± 0.072
same,promoter activity interaction Z-score,[4]; [20],-0.66 ± 0.73
same,promoter activity interaction Z-score,[4]; [22],-1.6
same,promoter activity interaction Z-score,[5]; [8],-0.139 ± 0.59
same,promoter activity interaction Z-score,[5]; [9],-0.666 ± 0.22
same,promoter activity interaction Z-score,[5]; [10],-0.816 ± 0.1
same,promoter activity interaction Z-score,[5]; [11],-0.469 ± 0.72
same,promoter activity interaction Z-score,[5]; [12],-0.638 ± 0.12
same,promoter activity interaction Z-score,[5]; [13],-2.16 ± 0.55
same,promoter activity interaction Z-score,[5]; [14],-1.32 ± 0.2
same,promoter activity interaction Z-score,[5]; [15],-0.16 ± 0.77
same,promoter activity interaction Z-score,[5]; [16],-2.01 ± 0.31
same,promoter activity interaction Z-score,[5]; [17],-2.33 ± 0.13
same,promoter activity interaction Z-score,[5]; [18],-2.18 ± 0.23
same,promoter activity interaction Z-score,[5]; [19],-2.29 ± 0.77
same,promoter activity interaction Z-score,[5]; [20],-2.43 ± 0.2
same,promoter activity interaction Z-score,[5]; [21],-3.56 ± 0.35
same,promoter activity interaction Z-score,[6]; [8],0.111 ± 0.015
same,promoter activity interaction Z-score,[6]; [9],0.214 ± 0.046
same,promoter activity interaction Z-score,[6]; [10],-0.111 ± 0.089
same,promoter activity interaction Z-score,[6]; [11],0.0397 ± 0.3
same,promoter activity interaction Z-score,[6]; [12],-0.0179 ± 0.043
same,promoter activity interaction Z-score,[6]; [13],-0.0482 ± 0.098
same,promoter activity interaction Z-score,[6]; [14],0.228 ± 0.28
same,promoter activity interaction Z-score,[6]; [15],0.647 ± 0.18
same,promoter activity interaction Z-score,[6]; [16],0.0493 ± 0.044
same,promoter activity interaction Z-score,[6]; [17],0.351 ± 0.19
same,promoter activity interaction Z-score,[6]; [18],0.215 ± 0.16
same,promoter activity interaction Z-score,[6]; [19],1.65 ± 0.52
same,promoter activity interaction Z-score,[6]; [20],0.956 ± 0.22
same,promoter activity interaction Z-score,[6]; [21],0.78 ± 0.098
same,promoter activity interaction Z-score,[6]; [22],3.05 ± 2.9
same,promoter activity interaction Z-score,[7]; [8],0.39 ± 0.18
same,promoter activity interaction Z-score,[7]; [9],-0.768 ± 0.45
same,promoter activity interaction Z-score,[7]; [10],-0.66 ± 0.14
same,promoter activity interaction Z-score,[7]; [11],-0.318 ± 0.13
same,promoter activity interaction Z-score,[7]; [12],0.0127 ± 0.24
same,promoter activity interaction Z-score,[7]; [13],-1.38 ± 0.97
same,promoter activity interaction Z-score,[7]; [14],-0.333 ± 1.4
same,promoter activity interaction Z-score,[7]; [15],-0.0456 ± 0.47
same,promoter activity interaction Z-score,[7]; [16],0.177 ± 1.4
same,promoter activity interaction Z-score,[7]; [17],-0.63 ± 0.74
same,promoter activity interaction Z-score,[7]; [18],0.449 ± 2.3
same,promoter activity interaction Z-score,[7]; [19],0.434 ± 0.85
same,promoter activity interaction Z-score,[7]; [20],1.66 ± 1.9
same,promoter activity interaction Z-score,[7]; [21],-1.14 ± 3.2
same,promoter activity interaction Z-score,[7]; [22],0.542 ± 0.66
